Screening data: PubChem, National Center for Advancing Translational Sciences (NCATS)
Shown are actives, neighbours in structure and some others; about 18% of the full set was active somewhere.
TGFb inhibitor: TGF-b pathway inhibition; 410,000 tested, 1.2% active; AID 588855; Potency, µM (series often up to 46.1 µM), without a hit: at the highest dose activity, negative = inhibition, most hits filed as inhibitors; HepG2 CAGA-GFP TGF-b/SMAD3 reporter, GFP fluorescence, 18 h; TGF-beta stimulated, 500 pg/mL final; also: potency is read from the fitted curve at half-maximal effect; % is scaled to controls: 0 for no effect and ±100 for the full control effect; nearly all actives have a fitted effect of over 65% in size
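Cell-based qHTS in HEPG2 carrying a CAGA-GFP Smad reporter; compounds added before 500 pg/mL final TGF-beta, 18 h incubation at 37 degrees C, GFP fluorescence quantified per cell by imaging cytometry.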
IL1B secr inh: inflammasome signaling inhibition, IL-1 beta readout; 360,000 tested, 4.7% active; THP-1 LPS/ATP IL-1B secretion, AlphaLISA, 16 h; stronger effect = lower value; AID 743279; activity change, % at 57.5 µM; in the data active = activity change below about -50%; inconclusive = mostly about -30% to -49%; also: % is scaled to controls: 0 for no effect and ±100 for the full control effect
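THP-1 cells pretreated 1 hr with compounds (up to 57.5 uM final), then stimulated with LPS (250 ng/mL final) plus ATP (1.25 mM final); secreted IL-1B measured by AlphaLISA after 16 hr, decreased signal indicating inhibition.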
TDP1 inh: inhibitors of human tyrosyl-DNA phosphodiesterase TDP1; 350,000 tested, 0.28% active; Q9NUW8; recombinant TDP1, AlphaScreen DNA substrate cleavage; Potency, µM (highest dose often 130 µM), for inactives: at the top dose activity change, negative = inhibition, hits mostly inhibitors; also: potency is read from the fitted curve at half-maximal effect; % is scaled to controls: 0 for no effect and ±100 for the full control effect; nearly all actives have a fitted effect of over 40% in size
Target sequence (Q9NUW8 whole entry, looked up): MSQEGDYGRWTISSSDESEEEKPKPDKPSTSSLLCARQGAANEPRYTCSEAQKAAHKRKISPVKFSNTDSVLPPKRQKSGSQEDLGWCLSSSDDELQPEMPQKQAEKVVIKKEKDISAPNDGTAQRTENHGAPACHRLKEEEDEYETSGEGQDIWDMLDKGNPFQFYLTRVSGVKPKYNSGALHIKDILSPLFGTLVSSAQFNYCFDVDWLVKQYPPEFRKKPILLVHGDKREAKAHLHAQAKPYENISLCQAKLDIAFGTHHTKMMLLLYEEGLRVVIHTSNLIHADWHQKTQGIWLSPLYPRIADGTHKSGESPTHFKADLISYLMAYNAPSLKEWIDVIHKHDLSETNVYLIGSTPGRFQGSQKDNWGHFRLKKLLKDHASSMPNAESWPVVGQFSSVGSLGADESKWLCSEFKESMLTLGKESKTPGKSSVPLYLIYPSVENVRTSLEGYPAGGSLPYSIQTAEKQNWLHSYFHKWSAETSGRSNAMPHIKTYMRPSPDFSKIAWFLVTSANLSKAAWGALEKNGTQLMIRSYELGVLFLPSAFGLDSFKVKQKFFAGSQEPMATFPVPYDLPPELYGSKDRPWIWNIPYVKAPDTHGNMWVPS
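Recombinant human Tdp1 (E. coli-expressed, 1 nM final) preincubated with compounds 15 min at room temperature, then 5'-biotin/3'-phosphotyrosine-FITC DNA substrate (15 nM final) added for 5 min. AlphaScreen beads (10 ug/ml final) added 10 min; cleavage lowers signal.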
HepG2 viability: counter-screen for TGF-b inhibitors: cytotoxicity in HepG2 cells. HepG2 CAGA-GFP viability, ATP luminescence, 18 h. AID 588856. 410,000 tested, 0.76% active. Potency, µM (top dose mostly 46.1 µM), for the others: at the highest dose activity change, negative = cytotoxicity, most hits filed as cytotoxic; also: potency is read from the fitted curve at half-maximal effect
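CellTiter-Glo luminescence gave cytotoxicity after 18 hours at 37 degrees C. The cells were HepG2 CAGA-GFP in 1% FBS DMEM, stimulated with 500 pg/mL TGF-beta after compound addition. %Activity was normalised to no-cell wells (complete cell-killing) and DMSO (no toxicity), and curves were fitted and classified.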
TDP1 cell noCPT: qHTS for Inhibitors of human tyrosyl-DNA phosphodiesterase 1 (TDP1): qHTS in cells in absence of CPT. DT40 Tdp1-/- hTDP1 cells, no CPT, ATP luminescence, 48 h. Potency, µM (series often up to 46.2 µM), inactives show at the top dose activity change, negative = growth inhibition, most hits filed as inhibitors. 420,000 tested, 15% active; also: potency is read from the fitted curve at half-maximal effect; % is scaled to controls: 0 for no effect and ±100 for the full control effect; nearly all actives have a fitted effect of over 55% in size
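Luminescent ATP content (CellTiter-Glo) served as the growth readout. Knockout chicken DT40 cells expressing human TDP1 were exposed to compounds without camptothecin for a minimum 48 hr at 37 °C.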
DT40 TDP1 CPT: DT40-hTDP1 cell growth loss with CPT | chicken DT40 Tdp1-/-;hTDP1 cells + 20 nM CPT, ATP luminescence, 48 h | Potency, µM (doses to about 46.2 µM), for inactives: at the top dose activity change, negative = growth inhibition, hits mostly inhibitors | 420,000 tested, 12% active | AID 686979; also: potency is read from the fitted curve at half-maximal effect; % is scaled to controls: 0 for no effect and ±100 for the full control effect; nearly all actives have a fitted effect of over 55% in size
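Chicken DT40 Tdp1-/- cells stably complemented with human TDP1 were seeded at 400 cells/well in medium containing 20 nM camptothecin, exposed to pin-transferred compounds, and grown at 37 °C for at least 48 hr. Viability was read as ATP luminescence.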
Starred values were filed as active, the others as inactive; [ ] = dose if it differs, or a comment. Unless noted, calls follow the shape of the dose curve; as a rule, active = well fitted curve in the direction sought with a large enough effect; inconclusive = small, poorly fitted or top-dose-only effect, or another doubt; inactive = no such curve, though single readings can be large; an effect the other way counts as inactive or inconclusive.

For COc1cccc(CNc2cnc3ccccc3c2)c1O the results were TGFb inhibitor -13%, IL1B secr inh -54*, TDP1 inh 0%, HepG2 viability 0%, TDP1 cell noCPT 16µM* and DT40 TDP1 CPT 12µM*.
`CCCCNC(=O)C(c1ccc(OCC(=O)OC)c(C(=O)OC)c1)N(Cc1ccccc1)C(=O)CCCCCN1C(=O)NC(c2ccc(-c3ccccc3)cc2)C(C(=O)OCc2ccccc2)=C1C` (configuration not stated) gave TDP1 inh 7%.
`CC1CCCC(C)N1C(=O)COC(=O)/C=C/c1ccco1` (configuration not stated) gave TGFb inhibitor -14%, IL1B secr inh 8, TDP1 inh -16%, HepG2 viability -1%, TDP1 cell noCPT 0% and DT40 TDP1 CPT 0%.
`COc1cc(=O)n2c(c1C(=O)NCc1ccco1)CCN(C(=O)c1c(F)ccc(F)c1F)CC2` gave TDP1 cell noCPT -12% and DT40 TDP1 CPT 26%.
Screening COc1ccc(CN2C(=O)C(CC(C)C)Nc3ncnc(N4CCN(c5ccccn5)CC4)c32)cc1 (configuration not stated) returned TGFb inhibitor inconclusive, IL1B secr inh -58*, TDP1 inh 5%, HepG2 viability 3%, TDP1 cell noCPT inconclusive and DT40 TDP1 CPT inconclusive.
`COc1ccccc1-c1ccc2ncnc(NCc3cccnc3)c2c1` gave TDP1 inh -7%[56.1 µM], TDP1 cell noCPT 6.5µM* and DT40 TDP1 CPT 8.2µM*.
`O=C(CC1C(=O)NCCN1Cc1cccc(F)c1F)NCCCC1CCCC1` (configuration not stated) gave TGFb inhibitor -17%, IL1B secr inh -24, TDP1 inh 4%, HepG2 viability 2%, TDP1 cell noCPT 1% and DT40 TDP1 CPT -29%.
`COC(=O)c1cn(C(=O)c2ccc(C)c(C)c2)c2ccccc12` gave TGFb inhibitor -23%, IL1B secr inh 0, TDP1 inh 3%, HepG2 viability -17%, TDP1 cell noCPT 21µM* and DT40 TDP1 CPT inconclusive.
For CSc1ccc(C(=O)C2CCCN(C(=O)c3cccnc3SC)C2)cc1 (configuration not stated) the results were TGFb inhibitor -27%, IL1B secr inh 53, TDP1 inh 3%, HepG2 viability -5%, TDP1 cell noCPT 16µM* and DT40 TDP1 CPT inconclusive.
Screening CC(=O)OCC1OC(C#CC(C)(C)C)C=CC1OC(C)=O (configuration not stated) returned TDP1 inh 6%[21 µM].
Screening CCOc1ccc(CN(C)C(=O)[C@H](Cc2ccccc2)NC(=O)OCc2ccccc2)cc1OC returned TGFb inhibitor -21%, IL1B secr inh -77*, TDP1 inh 6%, HepG2 viability -16%, TDP1 cell noCPT 21µM* and DT40 TDP1 CPT inconclusive.
For COc1ccc(/C=N/NC(=O)c2cccc(NC(=O)c3ccc(F)cc3)c2)c(C(=O)O)c1OC the results were TGFb inhibitor -4%, IL1B secr inh 16, TDP1 inh 50µM*, HepG2 viability -4%, TDP1 cell noCPT -22% and DT40 TDP1 CPT -18%.
`C=CC[C@@H](CC(=O)N(CCO)Cc1ccccc1)C(=O)NCCOC(=O)[C@H](CC=C)CC(=O)OC(C)(C)C` gave TGFb inhibitor -11%, IL1B secr inh -6, TDP1 inh 1%, HepG2 viability 2%, TDP1 cell noCPT inconclusive and DT40 TDP1 CPT inconclusive.
For O=C(CSc1nnc(-c2cccc(S(=O)(=O)N3CCOCC3)c2)n1C1CCCCCC1)NCc1ccccc1 the results were TGFb inhibitor -34%, IL1B secr inh -22, TDP1 inh 2%, HepG2 viability -17%, TDP1 cell noCPT inconclusive and DT40 TDP1 CPT 22µM*.
COc1ccccc1C(NC(=O)C1CCN(CCOc2ccc(Cl)cc2Cl)CC1)c1ccccn1 (configuration not stated) was read as TGFb inhibitor inconclusive, IL1B secr inh 0, HepG2 viability 13µM*, TDP1 cell noCPT inconclusive and DT40 TDP1 CPT inconclusive.
O=C(c1ccco1)N(Cc1cccc(Br)c1)C1CCS(=O)(=O)C1 (configuration not stated) was read as TGFb inhibitor -3%, IL1B secr inh 0, TDP1 inh 1%, HepG2 viability -78%, TDP1 cell noCPT 3% and DT40 TDP1 CPT 1%.
For Cc1cccc(C(=O)Nc2cccc(OCc3cc(=O)n4cccc(C)c4n3)c2)c1 the results were TGFb inhibitor 3%, TDP1 inh -5%, HepG2 viability -11%, TDP1 cell noCPT -6% and DT40 TDP1 CPT 9%.
Screening COc1cccc(C2CC(c3cccc(NS(C)(=O)=O)c3)=NN2C(=O)c2ccccc2)c1OC (configuration not stated) returned TGFb inhibitor inconclusive, IL1B secr inh -2, TDP1 inh 3%, HepG2 viability -9%, TDP1 cell noCPT 21µM* and DT40 TDP1 CPT 23µM*.
For COc1ccc(C2=C(Nc3ccc(C)cc3)c3ccccc3C2=O)cc1 the results were TGFb inhibitor 21%, IL1B secr inh 2, TDP1 inh 3%, HepG2 viability 2%, TDP1 cell noCPT inconclusive and DT40 TDP1 CPT 5.2µM*.
Screening CCOc1ccc(OCc2cccc(C(=O)N3CCOCC3)c2)cc1 returned TGFb inhibitor 13%, IL1B secr inh 45, TDP1 inh 4%, HepG2 viability -26%, TDP1 cell noCPT -30% and DT40 TDP1 CPT inconclusive.
For O=C(Nc1ccc(N2CCCC2)c(Cl)c1)c1ccccc1F the results were TGFb inhibitor 8%, IL1B secr inh -50*, HepG2 viability -35%, TDP1 cell noCPT inconclusive and DT40 TDP1 CPT -27%.
`CCc1nc2c(OCCOC)cccn2c1N(C)C(=O)c1ccc(C)cc1` gave TGFb inhibitor 11%, IL1B secr inh 6, HepG2 viability -1%, TDP1 cell noCPT -4% and DT40 TDP1 CPT -3%.
`CC(C)CCc1noc(CN(C)CCC2CCOCC2)n1` gave TGFb inhibitor 0%, IL1B secr inh 22, HepG2 viability -1%, TDP1 cell noCPT -8% and DT40 TDP1 CPT 0%.
